{
  "source": "PubChem BioAssay AID743158",
  "about": "(Broad Institute, 2013)",
  "note": "Entries with a potency or affinity are not part of this list. The source made the active and inactive calls.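 How the source made its calls: active means cell killing with a fitted half-maximal concentration at most twice the top valid dose tried; inconclusive means flat fit between -70 and -30 percent, or an invalid fit; inactive means the rest.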",
  "data": [
    {"assay": "viability loss in A549 lung cancer cells – cell-based, CellTiter-Glo luminescence, dry powder, set 5, cytotoxicity control, dose response (AID 743158)", "conditions": "CellTiter-Glo ATP luminescence, 72 h; series mostly up to 26 µM; activity change, negative = cytotoxicity: at the top concentration", "values": [
      {"molecule": "Cc1ccc(OCCn2c(=S)[nH]c3ccccc32)c(C(C)C)c1", "outcome": "inactive"},
      {"molecule": "COC(=O)C1=C(C)N(Cc2ccc(Cl)cc2)C(=S)NC1c1ccc(Br)cc1", "note": "(configuration not stated)", "activity change, negative = cytotoxicity": "10.9% (inactive)"},
      {"molecule": "c1ccc(OCCn2cnc3ccccc32)cc1", "activity change, negative = cytotoxicity": "-5.44% (inactive)"},
      {"molecule": "S=c1[nH]c2cccc(Cl)c2n1CCOc1ccccc1", "activity change, negative = cytotoxicity": "3.73% (inactive)"},
      {"molecule": "Cc1ccc(OCCn2c(=S)[nH]c3ccccc32)cc1", "activity change, negative = cytotoxicity": "-5.22% (inactive)"},
      {"molecule": "COC(=O)C1=C(C)N(Cc2ccc(Br)cc2)C(=S)NC1c1ccc(F)cc1", "note": "(configuration not stated)", "activity change, negative = cytotoxicity": "14.4% (inactive)"},
      {"molecule": "Cc1ccc2c(c1)[nH]c(=S)n2CCOc1ccccc1", "activity change, negative = cytotoxicity": "22.8% (inactive)"}
    ]}
  ]
}
